The campaign covered roughly 4,800 compounds. About 420 (8.8%) showed an effect of 50% or more. For the sample, strong results were picked, then their nearest neighbours and some compounds at random.

The subject of the assay is Plasmodium falciparum. Put plainly: Confirmatory screen in NF54 nanoGlo assay, in single point, at 2uM, 72h. The assay is classed as functional, Erythrocyte. To be noted: timepoint 72 hour.
With `Cc1ccc2[nH]c(CNC[C@@H](CO)C3CCC3)cc2c1C`, the “% Inhibition” value was 65%. Then `Cc1cc(N2CCC(NCCc3c[nH]cn3)CC2)nc(-c2ccccc2)n1`, with 17%; and `COc1ccc2c(N3CC[C@H](CN4CCCC4)C3)ccnc2c1`, with 99%; and `CCN(Cc1cnn(-c2cccc(Cl)c2)c1)CC1CCN(C2CCN(C)CC2)CC1`, with 79%. Regarding `CC(C)CCOc1ccc2[nH]c(-c3cc(N4CCC[C@@H]4CS(C)(=O)=O)ccn3)cc2c1`, the “% Inhibition” value was determined as 99%. Then `CCOc1ccc2nc(CN(CC)CC3CCN(C4CCN(C)CC4)CC3)ccc2c1`, with 82%. As to `Cc1sc2nc(-c3ccccn3)nc(NCCc3nccn3C)c2c1-c1ccccc1`, the “% Inhibition” value amounted to 71%. In the case of `c1ccc(CNc2ccc(-c3noc(C45CCCN(CCC4)C5)n3)cn2)cc1` it was 82%; in that of `Nc1ccnc2ccc(-c3ccc(C(=O)NCC4CCOCC4)cc3)cc12`, 77%. Then `COCCNc1nc(N[C@@H](C)c2ccccc2)c2ccccc2n1`, with 63%. Then `COc1ccc2[nH]cc(-c3ccc(N)nc3)c2c1`, with -7%.

`Cc1ccc2nccc(N3CCC(N4CCC(O)CC4)CC3)c2c1`: the “% Inhibition” value worked out at 10%. On to `Nc1cc(N2CCC(c3nc4cc(F)ccc4[nH]3)CC2)nc(N2CCOCC2)n1`, for which the “% Inhibition” value came to 39%. Then `Cc1ccc2nc(-c3cccc(NC(=O)c4ccc(OC(F)(F)F)c(Cl)c4)c3)[nH]c2n1`, with 72%; and `Clc1ccc2[nH]c3c(c2c1)CCCC3NC1CCN(C2CCOC2)CC1` (stereo unspecified), with 81%. Then `Cc1ccccc1-c1cccc(N2CCC(NCC3CCNCC3)CC2)c1`, with 99%; and `CCOc1ccc2nc(N3CCC(N4CCC([C@H](O)c5cccnc5)CC4)CC3)nc(C)c2c1`, with 29%.

As for `Cc1ccc(-c2cccc3c(C(=O)NCCCN4CCC(N5CCCCC5)CC4)cc(C)nc23)cc1`, the “% Inhibition” value came out at 98%.

Take `CC1(N2CCC2)CCC(NC[C@H]2CCN(Cc3ccccc3)C2)CC1` (stereo partly specified): the “% Inhibition” value is recorded as 66%.

Regarding `COc1ccc2c(O)c(Br)c(C)nc2c1`, the “% Inhibition” value turned out to be 78%. In the case of `COc1ccnc(NCCCc2nc(-c3ccncc3)cs2)n1` it was 65%; in that of `Cc1nc(N2CCN(C)CC2)cc(N2CCN(S(=O)(=O)c3ccccc3C(F)(F)F)CC2)n1`, 67%; in that of `COc1ccc2cc(-c3cc(N)ccn3)[nH]c2c1`, 55%. Then `CNc1nc(N[C@H]2CCCN(Cc3ccc(Cl)cc3)C2)nc2c1CCC2`, with 79%; and `Cc1cnccc1NCCNCc1ccc(OC(C)C)c(Cl)c1`, with 73%; and `CCCN1CCC(Nc2cc(C)nc3ccccc23)CC1`, with 77%. For `COc1ccc(-c2cncc(C(=O)NCC3CCN(CCN(C)C)CC3)c2)cc1`, the “% Inhibition” value is 94%.

With `Fc1ccc(-n2cc(CNCCC3CCN(c4ccncc4)CC3)cn2)cc1`, the “% Inhibition” value is 88%. For `O[C@@]1(c2c[nH]nn2)CCN(c2ccnc3cc(Cl)ccc23)C1`, the “% Inhibition” value came to 59%.

As for `CN1CCN(CCc2ccc(N[C@H]3CCCN(Cc4ccccc4)C3(C)C)cc2)CC1`, the “% Inhibition” value is recorded as 10%.

As to `N#Cc1ccc(N2C[C@H](COCC3CC3)C3(CCN(Cc4cccc(O)c4)CC3)C2)cc1C(F)(F)F`, the “% Inhibition” value came out at 80%. Then `CC1CN(c2ccccc2NC(=O)c2ccc(-c3cnco3)cc2)CC(C)O1` (stereo unspecified), with -6%; and `COC(CN(Cc1nc(N)nc(Nc2ccc(C)cc2)n1)Cc1nc(N)nc(Nc2ccc(C)cc2)n1)OC`, with 84%. In the case of `N[C@H]1CC[C@@H](NC2CCN(c3ccc(F)c(F)c3)CC2)CC1` it was 45%; in that of `CN(C)C1(CNc2nc(C(F)(F)F)nc3cc4c(cc23)OCO4)CCCCCC1`, 49%; in that of `CN1CCN(CCNC2CCN3CCCC3C2)C(c2ccccc2)C1` (stereo unspecified), 32%.

`OC1(c2ccc(Cl)cc2)CCN(C[C@@H]2CCCN3CCCC[C@H]23)CC1`: the “% Inhibition” value turned out to be 73%. In the case of `Cc1ccccc1-c1cccc(CNCCCN2CCC[C@H](O)C2)c1` it was 12%; in that of `Cc1ccc(-c2cc(C(=O)NC3CCN(C4CCN(C)CC4)CC3)n[nH]2)cc1C`, 98%. In the case of `O=C(CCc1nnc(-c2ccc(-c3ccccc3)cc2)o1)NC[C@@H]1CCCN2CCCC[C@H]12`, the “% Inhibition” value came to 56%. In the case of `COCCN1CC[C@H](CNC2CCN(c3ncc4ccc(F)cc4n3)CC2)C1` it was 59%. Turning to `Cc1cnccc1N1CCCN(Cc2ccccc2OCCN2CCN(C)CC2)CC1`, the “% Inhibition” value was determined as 99%. Then `CCOc1cc(C(=O)NC2CCN(CC3CCCC3)CC2)cc(-c2ccccc2)c1OC`, with 95%; and `O[C@@H](CNCc1cc2cc(Cl)c(Cl)cc2[nH]1)c1ccc(F)cc1`, with 79%. Then `CC(CNc1nc(NCC(C)N2CCOCC2)c2cc(Cl)ccc2n1)N1CCOCC1` (stereo unspecified), with 87%; and `Cc1cccc(Nc2ccnc(Nc3ccc(N4CCN(C)CC4)cc3)n2)c1`, with 93%; and `Cc1ccc2nc(CCCNC3CCN(c4cc(C)nc(N)n4)CC3)oc2c1`, with 29%.

With `C[C@H](Nc1nc(N)c2ccccc2n1)c1cccc(-n2cncn2)c1`, the “% Inhibition” value came to 36%. On to `CN1CCC(Oc2ccc(NC(=O)c3cn4ccnc4s3)cn2)CC1`, for which the “% Inhibition” value amounted to 86%.

Turning to `C[C@H]1CCCN(CCNC(=O)c2ccc(-c3ccc4c(=O)[nH]ccc4c3)cc2)C1`, the “% Inhibition” value is on record as 58%. In the case of `c1ccc(CCC23CN(Cc4ccccn4)CC2CN(Cc2ccns2)C3)cc1` (stereo unspecified) it was 88%. Then `CN1CCC(N(Cc2ccccc2)C(=O)c2cc3cnccc3[nH]2)CC1`, with 61%. For the compound `c1ccc2c(Nc3ccc4[nH]cnc4c3)c3ccccc3nc2c1`, the “% Inhibition” value was 98%. Then `CCc1oc2ccccc2c1CNC[C@H](O)c1ccc(Cl)cc1`, with 99%. As to `FC(F)(F)c1ccc(N2CCC[C@H](NC3CCN(Cc4ccco4)CC3)C2)nc1`, the “% Inhibition” value was 21%.

On to `NCCCCc1c(-c2cccnc2)[nH]c2c(Cl)cc(Cl)cc12`, for which the “% Inhibition” value turned out to be 55%.

With `CN(C)CCN1CCC(NC2CCC(O)(c3cccc(Cl)c3)CC2)CC1` (stereo unspecified), the “% Inhibition” value came to 30%. Then `COc1ccc2nc(C)cc(NCc3cccc(NC(=O)c4ccco4)c3)c2c1`, with 96%; and `c1cc(CNC2CCN(C[C@H]3CCOC3)CC2)c2cc[nH]c2c1`, with -7%.

Turning to `Cc1cc(N2CC3COCCC3(C(=O)O)C2)nc2ccc(F)cc12` (stereo unspecified), the “% Inhibition” value stood at -2%.

With `Nc1ccc(-c2cc(OC(F)(F)F)ccc2O)cn1`, the “% Inhibition” value is on record as 11%. Then `Clc1cccc(N2CC[C@H](CNC3CCN(Cc4ccco4)CC3)C2)c1`, with 66%. In the case of `O=C(Nc1cnc2c(c1)COCC2)c1cc2c(OC(F)(F)F)cccc2[nH]1` it was 95%; in that of `CCN1CCN([C@H]2CCN(c3ccnc4ccncc34)C2)CC1`, 97%.

In the case of `COCCCN1CCC(Nc2ncnc3cc(C)c(C)cc23)CC1`, the “% Inhibition” value was 97%. For `Cc1cc(NC[C@H]2CN(CC(C)C)CCO2)c2ccccc2n1`, the “% Inhibition” value came out at 26%.

As to `OC[C@H](CNCc1cc2ccc(F)cc2[nH]1)c1ccccc1Cl`, the “% Inhibition” value was 72%. In the case of `CCNc1cc(C)nc(NCCNC(=O)Nc2cc(F)cc(F)c2)n1` it was 76%; in that of `CCN1CCC[C@H](Nc2cccc(-n3ccnc3)n2)C1`, 33%; in that of `Cc1cc(N2CCC(Nc3ccnc4ccncc34)CC2)nc(C)n1`, 9%. Then `COc1cc2nc(NCC3(N4CCN(C)CC4)CCCC3)cc(C)c2cc1OC`, with 84%. With `CNc1nc(N2CCN(CC(=O)NC3CCCCC3)CC2)nc2ccccc12`, the “% Inhibition” value amounted to 23%. On to `CCN(Cc1[nH]c2ccc(Cl)cc2c1C)CC1CCN(C2CCN(C)CC2)CC1`, for which the “% Inhibition” value was found to be 89%.

Take `CCOc1cc2nccc(N3C[C@H]4CN(C)C[C@H]4C3)c2cc1OCC`: the “% Inhibition” value was 98%. In the case of `Brc1cccc(NCCNC2CCN(Cc3cccnc3)CC2)c1` it was 36%; in that of `CN(C[C@H](O)COc1cccc(CNCCCOc2cccnc2)c1)C1CCCCC1`, 30%; in that of `CC(C)(C)n1ncc2c(NCc3ccc4cccnc4c3O)ncnc21`, 27%. In the case of `NCC1(O)CCN(c2ccnc3cc(F)c(Cl)cc23)CC1` it was 94%.

For the compound `CN(C[C@H](O)COc1ccccc1CN1CCC(c2ccncc2)CC1)C1CCCCC1`, the “% Inhibition” value is listed as 39%. Then `Cc1cc(NCCCN2CCC[C@H](O)C2)c2cc(F)ccc2n1`, with 28%; and `CC(C)c1ccc(-c2nc(CN3CCCCC3)cc(CN3CCCCC3)c2O)cc1`, with 93%; and `CN(C)Cc1cccc(CCNCc2csc(-c3ccc(C(F)(F)F)cc3)n2)c1`, with 74%. `O[C@H](COc1ccccc1CNCc1cc(-c2ccccc2)[nH]n1)CN1CCCCC1`: the “% Inhibition” value amounted to 80%. Take `c1ccc(-c2ccnc(C3CCN(CC45CNCC4C5)CC3)n2)cc1` (stereo unspecified): the “% Inhibition” value came to 94%. Then `c1cncc(-c2ccc(CNC3CCN(Cc4cccs4)CC3)cc2)c1`, with 45%; and `Cc1cc(N2CCC(NC3CCCC3Cc3ccc(F)cc3)CC2)nc(N)n1` (stereo unspecified), with 96%. In the case of `COC(=O)c1cn(CCNc2ccnc3cc(Cl)ccc23)cc2c(O)nnc1-2` it was 95%; in that of `COc1ccc2c(C)cc(NCCCN3CCC[C@H](C(N)=O)C3)nc2c1`, 87%.

As to `Cc1cc(NC[C@H](O)COc2ccc(F)cc2)nc2ccccc12`, the “% Inhibition” value came to 76%. Regarding `Cc1cc(N2CCC(NCCCN3CCCc4ccccc43)CC2)nc(N)n1`, the “% Inhibition” value worked out at 74%. In the case of `O=C(NCc1ccc(N2CCNCC2)c(F)c1)c1ccc(-c2noc(C(F)(F)F)n2)cc1` it was 57%.

Consider `Cc1cc(O)c(Cl)cc1-c1ccc2nccc(N)c2c1`, for which the “% Inhibition” value was found to be 90%. Consider `c1ccc(CN2CCC(CCNC[C@@H]3CCCN4CCCC[C@H]34)CC2)cc1`, for which the “% Inhibition” value is 61%.

Consider `COc1ccc2cc(NC(=O)c3cc(-c4c(C)nn(C)c4C)[nH]n3)cnc2c1`, for which the “% Inhibition” value was determined as 73%. As for `COc1ccc(-c2cc(-c3ccccc3O)n([C@@H]3C(=O)Nc4ccc(Br)cc43)n2)cc1`, the “% Inhibition” value turned out to be 31%. In the case of `Cc1ccn2cc(-c3ccc(N4CCC(NCc5cccnc5)CC4)cc3)nc2c1` it was 60%. Then `Cc1ccc2[nH]c(-c3cc4n(n3)CCN(c3ccnc(N)n3)C4)nc2c1C`, with 89%; and `COCCN1CCC[C@@]2(CCN(c3ccnc4cc(Cl)ccc34)C2)C1`, with 99%; and `COc1ccccc1-c1csc(C2CCN(CC[C@H]3CCCN3C)CC2)n1`, with 26%. In the case of `CN1CCN(CCOc2ccccc2CN(C)Cc2cc3cc(F)ccc3[nH]2)CC1` it was 87%; in that of `CCc1ccc2ncnc(NCCCN3CCN(CCO)CC3)c2c1`, 43%.

The values are drawn from ChEMBL document CHEMBL5308541, “MAIP: An Open-Source Tool to Enrich High-Throughput Screening Output and Identify Novel, Druglike Molecules with Antimalarial Activity” (ACS Med Chem Lett, 2023).
